Rows were chosen to be rich in hits. Some 27% of all compounds tested hit in one or more screens of this group.
CYP2C9 activ: human CYP2C9 activators, primary screen, biochemical, luminescence | recombinant CYP2C9, luciferin-H conversion; stronger effect = higher value; factor 1 = untreated enzyme, 0 = blocked | activation factor at 5 µM | 96,000 compounds, 1.4% hits | Cytochrome P450 2C9 (Homo sapiens), P11712;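 active = activation factor of 2 or more for CYP2C9 at a 5 µM dose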
Target sequence (P11712 whole entry, looked up): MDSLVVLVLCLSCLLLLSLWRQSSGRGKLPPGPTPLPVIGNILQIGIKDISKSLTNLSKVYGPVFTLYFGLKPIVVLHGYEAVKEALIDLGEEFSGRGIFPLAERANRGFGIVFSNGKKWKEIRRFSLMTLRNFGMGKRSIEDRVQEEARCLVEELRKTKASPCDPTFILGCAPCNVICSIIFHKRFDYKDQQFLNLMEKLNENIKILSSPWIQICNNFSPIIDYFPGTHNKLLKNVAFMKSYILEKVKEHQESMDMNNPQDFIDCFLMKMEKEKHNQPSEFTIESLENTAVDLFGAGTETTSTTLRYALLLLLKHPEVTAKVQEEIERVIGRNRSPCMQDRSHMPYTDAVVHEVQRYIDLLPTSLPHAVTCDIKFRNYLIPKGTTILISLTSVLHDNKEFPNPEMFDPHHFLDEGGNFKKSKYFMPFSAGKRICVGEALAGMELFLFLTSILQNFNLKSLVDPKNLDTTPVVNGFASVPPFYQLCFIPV
CYP2C19 activ: human CYP2C19 activators, primary screen, biochemical, luminescence. recombinant CYP2C19, luciferin-H EGE luminescence; stronger effect = higher value; 0 = fully inhibited enzyme, 1 = untreated enzyme. activation factor at 5 µM. 96,000 tested, under 10 active. Cytochrome P450 2C19 (Homo sapiens), P33261;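 active = activation factor of at least 2 at 5 µM in the primary screen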
PTK2B oligo ant: antagonists of Pyk2 self-association, primary screen, Q293 cells, FERM NanoBiT luminescence, HTS; Protein-tyrosine kinase 2-beta (Homo sapiens), Q14289; stronger effect = lower value; z-score (the deposit names both 25 µM and 10 µM); 99,000 compounds, 0.83% hits; AID 1347419, 2020;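 active = Z-score of -3 or lower, scaled per plate to the spread of control and sample wells; inactive = z-score above -3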;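 note: negative z-score means lost luminescence so less FERM oligomerization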
Cav3 T inh: Cav3.2 calcium influx blockers – cell-based, Fluo-4 calcium fluorescence, FDSS, MLSMR library, primary screen. Cav3.2-expressing cells; stronger effect = lower value. B-score at 10 µM. 100,000 compounds, 4% hits. AID 449739, 2010;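 active = single-dose well whose peak fluorescence ratio is a statistical outlier from its plate by either plate-standardised score or position-corrected B-score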
CYP2C9 inh: blockers of cytochrome P450 2C9 activity – biochemical, luminescence, ADME assay, primary screen. CYP2C9 Supersomes, luciferin-H conversion. inhibition, % at 5 µM. P11712. AID 777, 2007. 96,000 compounds, 20% hits;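 active = blocking of liver enzyme CYP2C9 beyond about 50% at 5 µM, limit read from the data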
CYP2C19 inhib: blockers of cytochrome P450 2C19 activity – biochemical, luminescence, ADME assay, primary screen | P33261 | inhibition, % at 5 µM | CYP2C19 Supersomes, luciferin-H EGE luminescence, 30 min | 96,000 compounds, 21% hits;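 active = CYP2C19 inhibition above a set limit at 5 µM in the primary screen, cut at about 50% in these data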
Hits are given with their value.

Screening COc1ccc(S(=O)(=O)N2CCC(NC(=O)Nc3ccc(C)cc3)CC2)cc1 returned CYP2C9 activ inactive, CYP2C19 activ inactive, PTK2B oligo ant inactive, Cav3 T inh inactive, CYP2C9 inh inactive and CYP2C19 inhib inactive.
`Cc1ccc(C)c(OCC(=O)Nc2ccc3c(c2)OCO3)c1C` gave CYP2C9 activ 2.9, CYP2C19 activ inactive, PTK2B oligo ant inactive, Cav3 T inh inactive, CYP2C9 inh inactive and CYP2C19 inhib inactive.
Screening COc1cccc(-c2nnc(NC(=O)C(C)C)o2)c1 returned CYP2C9 activ inactive, CYP2C19 activ inactive, CYP2C9 inh inactive and CYP2C19 inhib inactive.
`O=C(Cn1[nH]c(=O)c2ccccc2c1=O)Nc1ccc(-c2nnc3n2CCCCC3)cc1` gave CYP2C9 activ inactive, CYP2C19 activ inactive, PTK2B oligo ant inactive, Cav3 T inh inactive, CYP2C9 inh inactive and CYP2C19 inhib inactive.
For Cc1nn(-c2ccccc2)c(C)c1C(=O)OCC(=O)N1CCN(S(=O)(=O)c2ccccc2)CC1 the results were CYP2C9 activ inactive, CYP2C19 activ inactive, PTK2B oligo ant inactive, Cav3 T inh inactive, CYP2C9 inh inactive and CYP2C19 inhib inactive.
`Cc1ccc(C)c(N2CCN(C(=O)c3ccccc3Br)CC2)c1` gave PTK2B oligo ant inactive and Cav3 T inh inactive.
COC(=O)c1ccc(NC(=O)CN(c2ccc(OC)cc2)S(C)(=O)=O)cc1 was read as CYP2C9 activ inactive, CYP2C19 activ inactive, PTK2B oligo ant inactive, Cav3 T inh inactive, CYP2C9 inh 67 and CYP2C19 inhib inactive.
O=C1NN(c2ccccc2)C(=O)/C1=C\c1cccc(OC(=O)c2cccs2)c1 was read as CYP2C9 activ inactive, CYP2C19 activ inactive, PTK2B oligo ant inactive, Cav3 T inh inactive, CYP2C9 inh 95.8 and CYP2C19 inhib 51.9.
For COCC(C)NS(=O)(=O)c1ccc(NC(=O)C(Cc2ccccc2)NC(N)=O)cc1 (stereo unspecified) the results were CYP2C9 activ inactive, CYP2C19 activ inactive, PTK2B oligo ant inactive, Cav3 T inh inactive, CYP2C9 inh inactive and CYP2C19 inhib inactive.
`Cc1ccnc(NC(=O)CCC2COc3ccccc3O2)c1` (stereo unspecified) gave CYP2C9 activ inactive, CYP2C19 activ inactive, PTK2B oligo ant inactive, CYP2C9 inh 55 and CYP2C19 inhib 82.
For O=C(NCCCN1CCOCC1)c1cccs1 the results were CYP2C9 activ inactive, CYP2C19 activ inactive, PTK2B oligo ant inactive, Cav3 T inh inactive, CYP2C9 inh inactive and CYP2C19 inhib inactive.
`CCCCCCn1c(SCC(=O)c2c(N)n(C)c(=O)n(C)c2=O)nc2ccccc21` gave CYP2C9 activ inactive, CYP2C19 activ inactive, PTK2B oligo ant inactive, Cav3 T inh inactive, CYP2C9 inh 75 and CYP2C19 inhib inactive.
Screening COc1ccc(CCNC(=O)CN(c2ccc(OC)c(OC)c2)S(C)(=O)=O)cc1 returned CYP2C9 activ inactive, CYP2C19 activ inactive, PTK2B oligo ant inactive, Cav3 T inh inactive, CYP2C9 inh 80 and CYP2C19 inhib inactive.
Screening Cc1ccc(NC2=NC(c3ccc(C)cc3)n3c(nc(C)cc3=O)N2)cc1 (stereo unspecified) returned CYP2C9 activ inactive, CYP2C19 activ inactive, PTK2B oligo ant inactive, Cav3 T inh inactive, CYP2C9 inh 50 and CYP2C19 inhib 71.
`CCOC(=O)/C(C(N)=NC(C)C)=C(\O)c1ccccc1` gave PTK2B oligo ant inactive and Cav3 T inh inactive.
For COC(=O)c1ccc2c(=O)n(Cc3ccco3)c(SCC(=O)Nc3ccc(C)c(Cl)c3)nc2c1 the results were CYP2C9 activ inactive, CYP2C19 activ inactive, PTK2B oligo ant inactive, Cav3 T inh inactive, CYP2C9 inh 77 and CYP2C19 inhib inactive.
For Cc1nc(N2CCN(Cc3nc4ccccc4[nH]3)CC2)c2oc3ccccc3c2n1 the results were CYP2C9 activ inactive, CYP2C19 activ inactive, PTK2B oligo ant inactive, Cav3 T inh inactive, CYP2C9 inh 92.4 and CYP2C19 inhib 83.7.
`Cc1cc2ccccc2n1CCNC(=O)C(C)Oc1ccccc1` (stereo unspecified) gave CYP2C9 activ inactive, CYP2C19 activ inactive, Cav3 T inh inactive, CYP2C9 inh 87.2 and CYP2C19 inhib 100.4.
Screening Cc1ccc(-c2nc3cc(C)ccc3o2)cc1 returned CYP2C9 activ inactive, CYP2C19 activ inactive, PTK2B oligo ant inactive, Cav3 T inh inactive, CYP2C9 inh inactive and CYP2C19 inhib 58.9.
O=[N+]([O-])/C(C(Cl)=C(Cl)Cl)=C(\Nc1ccc(F)cc1)n1cncn1 was read as CYP2C9 activ inactive, CYP2C19 activ inactive, Cav3 T inh inactive, CYP2C9 inh inactive and CYP2C19 inhib inactive.
Screening O=C(NC(NC(=S)Nc1cccc(Cl)c1)C(Cl)(Cl)Cl)OCc1ccccc1 (stereo unspecified) returned CYP2C9 activ inactive, CYP2C19 activ inactive, PTK2B oligo ant inactive, Cav3 T inh inactive, CYP2C9 inh 66 and CYP2C19 inhib 60.
`O=C(NCCCn1ccnc1)C(Cc1ccccc1)N1C(=O)c2ccccc2C1=O` (stereo unspecified) gave CYP2C9 activ inactive, CYP2C19 activ inactive, PTK2B oligo ant inactive, Cav3 T inh inactive, CYP2C9 inh 62 and CYP2C19 inhib 64.
`CC1=C(C(=O)Nc2ccccc2)C(c2ccc3c(c2)OCO3)C2=C(CCCC2=O)N1` (stereo unspecified) gave CYP2C9 activ inactive, CYP2C19 activ inactive, PTK2B oligo ant inactive, Cav3 T inh inactive, CYP2C9 inh 53 and CYP2C19 inhib 66.
`CCCCNC(=O)CC1N=C2c3ccccc3N=C(SCC(=O)Nc3ccc(OC)cc3)N2C1=O` (stereo unspecified) gave CYP2C9 activ inactive, CYP2C19 activ inactive, PTK2B oligo ant inactive, Cav3 T inh inactive, CYP2C9 inh 60 and CYP2C19 inhib inactive.
For CCC(C(=O)Nc1cccc(C(F)(F)F)c1)c1ccccc1 (stereo unspecified) the results were CYP2C9 activ inactive, CYP2C19 activ inactive, PTK2B oligo ant inactive, Cav3 T inh -6.8, CYP2C9 inh 71 and CYP2C19 inhib 56.
`CCOC(=O)c1c(-c2ccc(C)cc2)csc1NC(=S)NC(=O)c1ccccc1` gave CYP2C9 activ inactive, CYP2C19 activ inactive, PTK2B oligo ant inactive, Cav3 T inh inactive, CYP2C9 inh 93 and CYP2C19 inhib inactive.
Screening O=C(NCc1cccnc1)c1ccc(S(=O)(=O)N2CCOCC2)cc1 returned CYP2C9 activ inactive, CYP2C19 activ inactive, PTK2B oligo ant inactive, Cav3 T inh inactive, CYP2C9 inh inactive and CYP2C19 inhib inactive.
CC(C)c1ccc(C2CC(=O)c3cnc(N4CCc5ccccc5C4)nc3C2)cc1 (stereo unspecified) was read as CYP2C9 activ inactive, CYP2C19 activ inactive, PTK2B oligo ant inactive, Cav3 T inh inactive, CYP2C9 inh inactive and CYP2C19 inhib inactive.

From PubChem
